T cruzi growth-1: blocks T. cruzi growth in NIH3T3 culture. 77,000 compounds, 5.9% hits. T. cruzi beta-gal in NIH3T3, GalScreen luminescence, 90 h. AID 624255. inhibition, % at 8.34 µM;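 active means mean inhibition above about 93%, with at least 55% of replicates each passing it, limit read from the data, passing the limit was not always enough; inconclusive means only one of those two conditions holds; inactive means neither condition holds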
C diff growth: inhibitors of Clostridium difficile growth; Clostridium difficile clinical isolate growth, OD600, 24 h; hits give low values; growth activity, negative = inhibition, % at 16 µg/mL (by protocol); 86,000 compounds, 0.25% hits; AID 1259249;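 active means mean growth activity at or below -80% and every replicate also at or below -80%; inconclusive means mean at or below -80% but some replicate above -80%; inactive means mean growth activity above -80%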
T cruzi growth-2: blocks T. cruzi growth in NIH3T3 host cells; shares compounds with T cruzi growth-1; T. cruzi beta-gal in NIH3T3, GalScreen luminescence, 90 h; inhibition, % at 8.35 µM; 5,600 compounds, 72% hits; AID 651739;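 active means mean replicate inhibition above about 95% and at least 55% of replicates individually reaching it, limit read from the data; inconclusive means only one of the two criteria is met; inactive means neither criterion is met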
T cruzi growth-3: Trypanosoma cruzi proliferation inhibition | shares compounds with T cruzi growth-1 | 5,600 compounds, 21% hits | T. cruzi beta-gal in NIH3T3, GalScreen luminescence, 90 h | inhibition, % at 2.09 µM;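 active means mean inhibition above about 95%, with at least 55% of replicates also reaching it, limit read from the data; inconclusive means meets just one of the two conditions; inactive means meets neither condition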
NIH3T3 tox: NIH/3T3 (mouse) viability loss. shares compounds with T cruzi growth-1. NIH/3T3 viability, CellTiter-Glo ATP luminescence, 90 h. cytotoxicity (signal decrease), % at 8.35 µM. 5,600 compounds, 14% hits. AID 651742;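 active means mean signal decrease across replicates above about 35% based on untreated-well scatter, with enough replicates individually passing, limit read from the data; inconclusive means no rule stated though some were filed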
3T3 cytotox 2: cytotoxicity in mouse NIH/3T3 fibroblasts; NIH/3T3 viability, CellTiter-Glo ATP luminescence, 90 h; shares compounds with T cruzi growth-1; AID 651744; inhibition, % at 24.9 µM; 5,600 compounds, 56% hits;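 active means mean loss of cell viability signal at or above a set limit, and enough replicates individually reaching it; inconclusive means meets only the mean limit or only the replicate share; inactive means meets neither condition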
Each line names hits and unclear results; the compound was inactive in the other large screens (follow-up assays come after a bar, where shown); ! = a repeat was not active. The entries come from a sample that favours hits as a whole.

C[C@H](CO)N1C[C@H](C)[C@H](CN(C)Cc2ccccc2)OCCCC[C@H](C)Oc2ccc(NC(=O)Nc3cccc4ccccc34)cc2C1=O	T cruzi growth-1 117 | T cruzi growth-2 inactive | T cruzi growth-3 inactive | NIH3T3 tox inactive | 3T3 cytotox 2 93
C[C@H]1CN([C@@H](C)CO)S(=O)(=O)c2ccc(C3=CCCC3)cc2O[C@H]1CN(C)C(=O)c1cnccn1	none (no result: T cruzi growth-1)
Cc1noc(C)c1S(=O)(=O)Nc1ccc2c(c1)C(=O)N([C@@H](C)CO)C[C@@H](C)[C@@H](CN(C)S(C)(=O)=O)OCCCC[C@@H](C)O2	none
COc1ccc(-c2ccc([C@H]3[C@H]4CN(C(=O)NC(C)C)CC(=O)N4[C@H]3CO)cc2)cc1	none (no result: T cruzi growth-1)
CN(C)CC(=O)N1[C@@H](CO)[C@@H]2c3ccccc3N(C(=O)Cc3ccccc3)C[C@@H]21	none
CNC[C@H]1OCCCC[C@H](C)Oc2ccc(NC(=O)c3ccccc3)cc2C(=O)N([C@H](C)CO)C[C@@H]1C	T cruzi growth-1 inconclusive | T cruzi growth-2 99 | T cruzi growth-3 inactive | NIH3T3 tox inactive | 3T3 cytotox 2 inactive
C[C@H](CO)N1C[C@H](C)[C@@H](CN(C)Cc2ccccc2)OCCCC[C@H](C)Oc2ccc(N(C)C)cc2C1=O	T cruzi growth-1 100.1! | T cruzi growth-2 inactive | T cruzi growth-3 inactive | NIH3T3 tox inactive | 3T3 cytotox 2 inactive
CCCNC(=O)N(C)C[C@H]1Oc2ncc(Br)cc2C(=O)N([C@H](C)CO)C[C@@H]1C	none (no result: T cruzi growth-1)
CCN1[C@H](C(=O)Nc2ccccc2)[C@@H](CO)[C@@H]2Cn3c(ccc(-c4ccncc4)c3=O)[C@@H]21	none
CCCC(=O)Nc1ccc2c(c1)C(=O)N(C)[C@H]1CC[C@H](CC(=O)NCCN3CCCCC3)O[C@H]1CO2	none
C[C@@H]1CN([C@@H](C)CO)C(=O)c2cc(NC(=O)Nc3cccc4ccccc34)ccc2O[C@@H](C)CCCCO[C@H]1CN(C)C(=O)Nc1cccc2ccccc12	none (no result: C diff growth)
C[C@H](CO)N1C[C@H](C)[C@H](CN(C)C(=O)Nc2ccccc2)OCCCC[C@H](C)Oc2ccc(NS(=O)(=O)c3cccs3)cc2C1=O	none
CCC(=O)Nc1ccc2c(c1)OC[C@H](C)N(C(=O)c1ccncc1)C[C@@H](C)[C@H](OC)CN(C)C2=O	none
C[C@H](CO)N1C[C@H](C)[C@H](CN(C)Cc2ccc3c(c2)OCO3)Oc2c(NC(=O)c3ccncc3)cccc2C1=O	T cruzi growth-1 97.3 | T cruzi growth-2 inactive | T cruzi growth-3 inactive | NIH3T3 tox inactive | 3T3 cytotox 2 inactive
CNC[C@@H]1OCCCC[C@H](C)Oc2ccc(NC(=O)Cc3ccccc3)cc2C(=O)N([C@@H](C)CO)C[C@@H]1C	T cruzi growth-1 99 | T cruzi growth-2 inactive | T cruzi growth-3 inactive | NIH3T3 tox inactive | 3T3 cytotox 2 inactive
Cc1ccc(S(=O)(=O)N(C)C[C@@H]2Oc3cc(C4=CCCC4)ccc3S(=O)(=O)N([C@H](C)CO)C[C@H]2C)cc1	none (no result: T cruzi growth-1)
Cc1cccc(CN(C)C[C@@H]2Oc3ncc(-c4cc5ccccc5o4)cc3C(=O)N([C@H](C)CO)C[C@@H]2C)c1	T cruzi growth-1 99.3 | T cruzi growth-2 106.3 | T cruzi growth-3 inactive | NIH3T3 tox 44.4 | 3T3 cytotox 2 103.8
C[C@@H]1CN([C@H](C)CO)C(=O)c2cccc(NS(C)(=O)=O)c2O[C@H]1CN(C)S(=O)(=O)c1ccc(F)cc1	none (no result: C diff growth)
Cc1ccc(-c2ccc3c(c2)O[C@H](CN(C)Cc2ccc(F)cc2)[C@H](C)CN([C@@H](C)CO)S3(=O)=O)cc1	T cruzi growth-1 97 | T cruzi growth-2 106 | T cruzi growth-3 inconclusive | NIH3T3 tox inactive | 3T3 cytotox 2 69
C[C@@H]1CCCCO[C@@H](CN(C)CC2CCCCC2)[C@@H](C)CN([C@H](C)CO)C(=O)c2cc(N(C)C)ccc2O1	none
CN1C(=O)c2cc(NC(=O)c3cnccn3)ccc2OC[C@@H]2O[C@@H](CC(=O)N[C@@H]3CCN(Cc4ccccc4)C3)CC[C@H]21	T cruzi growth-1 101 | T cruzi growth-2 101 | T cruzi growth-3 inactive | NIH3T3 tox inactive | 3T3 cytotox 2 inactive
CNC(=O)C[C@H]1CC[C@@H]2[C@H](COC[C@@H](O)CN2C(=O)Nc2ccc(Cl)c(Cl)c2)O1	none
C[C@@H]1CN([C@@H](C)CO)C(=O)c2cc(NC(=O)C3CCCCC3)ccc2O[C@H]1CN(C)Cc1ccc(-c2ccccc2)cc1	T cruzi growth-1 109.5 (no result: C diff growth) | T cruzi growth-2 102.2 | T cruzi growth-3 100.4 | NIH3T3 tox inactive | 3T3 cytotox 2 inactive
C[C@H](CO)N1C[C@H](C)[C@H](CN(C)C(=O)Nc2ccccc2F)Oc2cc(-c3cccc(C#N)c3)ccc2S1(=O)=O	none
Cc1ccc(S(=O)(=O)N(C)C[C@H]2Oc3ccc(NS(=O)(=O)c4c(C)noc4C)cc3C(=O)N([C@H](C)CO)C[C@H]2C)cc1	none
O=C(C[C@H]1CC[C@H]2[C@@H](COC[C@@H](O)CN2Cc2cccc(C(F)(F)F)c2)O1)NCc1ccccc1	none
C[C@H]1CCCCO[C@@H](CN(C)Cc2ccc(C(=O)O)cc2)[C@@H](C)CN([C@@H](C)CO)C(=O)c2cc(N(C)C)ccc2O1	none
COc1ccc(C(=O)Nc2ccc3c(c2)C(=O)N(C)C[C@H](OC)[C@@H](C)CN[C@H](C)CO3)cc1	none (no result: C diff growth)
Cc1noc(C)c1NC(=O)N(C)C[C@@H]1Oc2ccc(N(C)C)cc2C(=O)N([C@H](C)CO)C[C@H]1C	T cruzi growth-1 106.4 | T cruzi growth-2 inactive | T cruzi growth-3 inactive | NIH3T3 tox inactive | 3T3 cytotox 2 inactive
O=C(C1CCOCC1)N1CC[C@H]2[C@H](CO)Nc3ccc(-c4ccc(F)cc4)cc3[C@H]21	T cruzi growth-1 101 | T cruzi growth-2 104 | T cruzi growth-3 inactive | NIH3T3 tox inactive | 3T3 cytotox 2 inactive
C[C@@H]1CN([C@H](C)CO)C(=O)c2cc(C#Cc3ccccn3)cnc2O[C@@H]1CN(C)Cc1cncnc1	none
C[C@@H]1CN([C@H](C)CO)C(=O)c2cc(NC(=O)Cc3ccccc3)ccc2O[C@@H]1CN(C)S(=O)(=O)c1ccc(F)cc1	none
Cc1noc(C)c1S(=O)(=O)Nc1ccc2c(c1)CC(=O)N([C@H](C)CO)C[C@H](C)[C@H](CN(C)C(=O)Nc1ccc(F)cc1)O2	none
O=C(C[C@H]1CC[C@H]2[C@@H](COC[C@H](O)CN2C(=O)Nc2ccc(Cl)c(Cl)c2)O1)NCc1ccncc1	T cruzi growth-1 153, C diff growth -97! | T cruzi growth-2 110 | T cruzi growth-3 inactive | NIH3T3 tox inactive | 3T3 cytotox 2 inactive
CO[C@@H]1CC[C@@H]2CCN(C)C(=O)[C@@H](C)N(C)C(=O)c3cc(C#N)ccc3OC[C@H]1O2	none
C[C@@H]1CN([C@H](C)CO)C(=O)c2cccc(NS(=O)(=O)c3cn(C)cn3)c2O[C@H]1CN(C)CC1CCCCC1	T cruzi growth-1 102 | T cruzi growth-2 inactive | T cruzi growth-3 inactive | NIH3T3 tox inactive | 3T3 cytotox 2 inactive
